Our source for the growth values is PubChem BioAssay (NCI).

What all share (test): NCI-60 one-dose screen, 48 h (100 = growth as untreated, 0 = no growth, -100 = all killed)
Common to all, as to conditions: 10 µM unless noted

The subject of assay [1] is EKVX NSCLC.
In assay [2] the test system is SN12C renal.
The test system of assay [3] is UO-31 renal.
For assay [4], the system named is TK-10 renal.
The subject of assay [5] is ACHN renal.
In assay [6] the test system is CCRF-CEM leukemia.
Assay [7] deals with MOLT-4 leukemia.
Assay [8] deals with SR leukemia.
Assay [9] concerns RPMI-8226 leukemia.
In assay [10] the test system is OVCAR-8 ovarian.
Assay [11] concerns OVCAR-5 ovarian.
Assay [12] relates to OVCAR-4 ovarian.
Assay [13] concerns SK-OV-3 ovarian.
For assay [14], the system named is IGROV1 ovarian.
Assay [15] deals with OVCAR-3 ovarian.
In assay [16] the test system is HS 578T breast.
The subject of assay [17] is NCI/ADR-RES ovarian.
Assay [18] deals with T-47D breast.
The test system of assay [19] is CAKI-1 renal.
Assay [20] has as its system A498 renal.

The panel holds about 83,000 compounds, 20% with a hit somewhere; the sample as a whole holds those more often.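 The test compound was applied at a single concentration to cells in 96-well plates for 48 hours, and percent growth was recorded.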 A number with no mark means an inactive call. The source made the active and inactive calls. How the source made its calls: active means growth percent below 10; inactive means the rest.

As for `COC(=O)C1CN(S(=O)(=O)/N=C2\NC(=O)NC2=C(Cl)Cl)C1`, the growth is 104% in assay [1]; 101% in assay [2]; 88.7% in [3]; 139% in assay [4]; 106% in [5]; 95.5% in assay [6]. Moreover, the growth in assay [7] was 104%; in assay [8], 94.4%; in [9], 85.2%; in [10], 99.9%; in assay [11] it was 116%; in [12], 123%. Further, the growth is 113% in assay [13]; 109% in assay [14]; 116% in [15]; 104% in assay [16]; 109% in assay [17]; 81% in assay [18].
For `C/C(=N\NC(N)=O)c1c(O)sc(=O)[nH]c1=O`, the growth in [1] is 95.8%; in assay [2], 97.1%; in assay [3], 87.1%; in [4], 110%; in [19], 96.9%; in assay [6], 100%. Besides, the growth is 109% in assay [7]; 114% in assay [8]; 102% in [9]; 99.9% in assay [10]; 102% in assay [11]; 105% in assay [12]. The growth was 115% in assay [13]; 99.7% in assay [14]; 114% in assay [15]; 91.4% in [16]; 105% in [17]; 105% in [18].
Regarding `O=C(N/N=C/c1ccc[nH]1)c1[nH]c2ccc(Br)cc2c1-c1ccccc1`, the growth in [1] was 24.4%; in assay [2], 28.7%; in [3], 12.3%; in assay [4], 44.5%; in assay [19], 21.2%; in [6] it was 5.27% (active). The growth in assay [7] is 5.94% (active); in assay [8], 1.89% (active); in [9], -1.05% (active); in [10], 13%; in assay [11], 43.7%; in assay [12] it was 33.2%. For the same compound, the growth in [14] was 8.52% (active); in [15] it was 22.2%; in assay [16], 29.5%; in assay [17] it was 14.8%; in assay [18] it was 14.1%.
On to `CN1CCN(Cc2ccc(NC(=O)c3cncc(C#Cc4cnc5ccc(N6CCSCC6)nn45)c3)cc2C(F)(F)F)CC1`, for which the growth was -47.1% (active) in [1]; -69.5% (active) in [2]; -11.5% (active) in assay [3]; -25.9% (active) in [4]; -26.7% (active) in assay [19]; -81.9% (active) in assay [20]. Also, the growth in assay [6] is 3.28% (active); in assay [7], 4.9% (active); in assay [8], -31.9% (active); in assay [9], -7.39% (active); in [10], -67.7% (active); in assay [11], -22.4% (active). For the same compound, the growth is -13.7% (active) in assay [12]; -19.8% (active) in assay [13]; -9.25% (active) in assay [14]; -59.6% (active) in assay [15]; -24.7% (active) in [16]; -11.6% (active) in assay [17]. Besides, the growth in assay [18] was 34.1%.
For the compound `NS(=O)(=O)c1ccc(Nc2nc(Nc3ccccc3)nc(-n3nc(-c4ccccc4)cc3-c3ccccc3)n2)cc1`, the growth in assay [1] was 40.3%; in assay [2], 41.2%; in assay [3], 29.1%; in assay [4] it was 108%; in [5] it was 15.3%; in assay [6] it was 10.7%. Moreover, the growth is 4.14% (active) in [7]; 0.684% (active) in [8]; 6.63% (active) in assay [9]; 40% in assay [10]; 78.1% in assay [11]; 37.9% in [12]. The growth in assay [13] was 65.8%; in assay [14], 25.6%; in [15], 31.5%; in assay [16], 64.6%; in assay [17] it was 45%; in [18], 36.9%.
Take `C=C1CC[C@H]2[C@@](C)(CCC3OC(c4ccc(OCc5cn(C6CC(OC(C)=O)C(OC(C)=O)C(COC(C)=O)O6)nn5)cc4)OC[C@]32C)[C@@H]1/C=C/C1=CCOC1=O` (stereo partly specified): the growth in assay [1] was 52.3%; in assay [2], 67.5%; in assay [3] it was 57.7%; in assay [4] it was 119%; in [5], 72.7%; in [6] it was 65.7%. In addition, the growth was 62.1% in assay [7]; 51% in assay [8]; 41.2% in [9]; 81.8% in assay [10]; 97.4% in assay [11]; 72.7% in [12]. In addition, the growth is 103% in assay [13]; 89.2% in assay [14]; 81.9% in [15]; 75.7% in assay [16]; 92.8% in [17]; 40% in assay [18].
On to `Cn1c(SCC(=O)c2cccs2)nc2ccccc2c1=O`, for which the growth in assay [1] was 73.1%; in [2], 91.8%; in assay [3] it was 84.5%; in [4], 177%; in [20], 63.9%; in assay [6] it was 80.3%. For the same compound, the growth in [7] is 87%; in assay [8], 90.4%; in assay [9], 81.7%; in assay [10], 97.5%; in assay [11], 109%; in assay [12], 92.9%. Also, the growth in [14] is 74.8%; in [15], 98%; in [16] it was 90.8%; in assay [18], 54.2%.
Regarding `COc1cc(/C=C/C(=O)c2cc(OC)c(OC)c(OC)c2)ccc1OCc1ccccc1`, the growth is 51.6% in [1]; 69.7% in assay [2]; 45.5% in assay [3]; 153% in assay [4]; 60% in [5]; 4.39% (active) in assay [6]. The growth is 26.2% in assay [7]; 6.67% (active) in [8]; -12.4% (active) in [9]; 16.8% in [10]; 47% in [11]; 41.2% in [12]. Further, the growth in [13] was 88.1%; in assay [14] it was 35.3%; in assay [16] it was 88.9%; in [17] it was 14.4%; in assay [18], 41.8%.
